From PubChem BioAssay AID1159580 (chemical genetic matrix, 2015)
Among all 5,500 compounds or so, about 2,000 (36%) were called active. Not shown: some 18% with an inconclusive outcome. Rule as the data show it: active = normalized growth mostly below about 0.91 (no sharp cut-off); inconclusive = no clear call, values can overlap the other calls; inactive = mostly above about 0.92. The list shows a part of the results.

Experiment: chemical genetic growth profiling, strain panel (AID 1159580);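 also: tested at 20 µM; growth read once vehicle control cultures reached saturation at 30 °C; 1 = growth at the plate median or of vehicle wells; lower values mean less growth of the strain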
Conditions: growth OD

Measured: normalized growth

COc1ccc(-c2c(O)c3c(OC)c4c(cc3oc2=O)OC(C)(C)C=C4)cc1
inactive: S. cerevisiae deletion strains, locus YJL187C, strain SWE1, stronger effect = lower value 0.952 | S. cerevisiae deletion strains, locus YJR066W, strain TOR1, stronger effect = lower value 0.934 | S. cerevisiae deletion strains, locus YKL009W, strain mrt4, stronger effect = lower value 0.935 | S. cerevisiae deletion strains, locus YKL068W, stronger effect = lower value 0.969 | S. cerevisiae deletion strains, locus YKL085W, strain MDH1 (second series), stronger effect = lower value 0.97 | S. cerevisiae deletion strains, locus YKL085W, strain MDH1, stronger effect = lower value 0.97 | S. cerevisiae deletion strains, locus YKL160W, strain elf1, stronger effect = lower value 0.936 | S. cerevisiae deletion strains, locus YKR001C, strain vps1, stronger effect = lower value 0.97 | S. cerevisiae deletion strains, locus YKR026C, strain gcn3, stronger effect = lower value 0.947 | S. cerevisiae deletion strains, locus YKR091W, strain srl3, stronger effect = lower value 0.954 | S. cerevisiae deletion strains, locus YLL001W, strain dnm1, stronger effect = lower value 0.968 | S. cerevisiae deletion strains, locus YLL026W, stronger effect = lower value 0.959 | S. cerevisiae deletion strains, locus YLL041C, strain sdh2, stronger effect = lower value 0.942 | S. cerevisiae deletion strains, locus YLR027C, strain aat2, stronger effect = lower value 0.965 | S. cerevisiae deletion strains, locus YLR039C, strain RIC1, stronger effect = lower value 1.01 | S. cerevisiae deletion strains, locus YLR058C, strain SHM2, stronger effect = lower value 0.949 | S. cerevisiae deletion strains, locus YLR102C, strain apc9, stronger effect = lower value 0.958 | S. cerevisiae deletion strains, locus YLR113W, strain HOG1, stronger effect = lower value 0.907 | S. cerevisiae deletion strains, locus YLR221C, strain rsa3, stronger effect = lower value 0.962 | S. cerevisiae deletion strains, locus YLR258W, strain gsy2, stronger effect = lower value 0.962 | S. cerevisiae deletion strains, locus YLR262C, strain YPT6 (second series), stronger effect = lower value 0.885 | S. cerevisiae deletion strains, locus YLR262C, strain YPT6, stronger effect = lower value 0.987 | S. cerevisiae deletion strains, locus YLR268W, strain sec22, stronger effect = lower value 0.91 | S. cerevisiae deletion strains, locus YLR320W, strain mms22, stronger effect = lower value 0.921 | S. cerevisiae deletion strains, locus YLR330W, strain CHS5, stronger effect = lower value 0.96 | S. cerevisiae deletion strains, locus YLR342W, strain FKS1, stronger effect = lower value 0.939 | S. cerevisiae deletion strains, locus YLR357W, strain rsc2, stronger effect = lower value 1 | S. cerevisiae deletion strains, locus YLR370C, strain arc18, stronger effect = lower value 0.95 | S. cerevisiae deletion strains, locus YLR371W, strain rom2, stronger effect = lower value 0.98 | S. cerevisiae deletion strains, locus YLR384C, strain iki3, stronger effect = lower value 0.954 | S. cerevisiae deletion strains, locus YML016C, strain PPZ1, stronger effect = lower value 0.958 | S. cerevisiae deletion strains, locus YML120C, strain ndi1, stronger effect = lower value 0.964 | S. cerevisiae deletion strains, locus YML124C, strain tub3, stronger effect = lower value 0.96 | S. cerevisiae deletion strains, locus YMR058W, strain fet3, stronger effect = lower value 0.961 | S. cerevisiae deletion strains, locus YMR078C, strain ctf18, stronger effect = lower value 0.942 | S. cerevisiae deletion strains, locus YMR125W, strain sto1, stronger effect = lower value 0.971 | S. cerevisiae deletion strains, locus YMR129W, stronger effect = lower value 0.95 | S. cerevisiae deletion strains, locus YMR205C, strain PFK2, stronger effect = lower value 0.909 | S. cerevisiae deletion strains, locus YMR223W, strain ubp8, stronger effect = lower value 0.928 | S. cerevisiae deletion strains, locus YMR231W, strain pep5, stronger effect = lower value 0.95 | S. cerevisiae deletion strains, locus YMR307W, strain GAS1, stronger effect = lower value 1.1 | S. cerevisiae deletion strains, locus YNL067W, strain RPL9B, stronger effect = lower value 0.967 | S. cerevisiae deletion strains, locus YNL071W, strain lat1, stronger effect = lower value 0.922 | S. cerevisiae deletion strains, locus YNL128W, strain TEP1, stronger effect = lower value 0.997 | S. cerevisiae deletion strains, locus YNL183C, strain NPR1, stronger effect = lower value 0.911 | S. cerevisiae deletion strains, locus YNL209W, strain ssb2, stronger effect = lower value 0.959 | S. cerevisiae deletion strains, locus YNL233W, strain BNI4, stronger effect = lower value 0.965 | S. cerevisiae deletion strains, locus YNL248C, strain rpa49, stronger effect = lower value 0.967 | S. cerevisiae deletion strains, locus YNL250W, strain rad50, stronger effect = lower value 0.913 | S. cerevisiae deletion strains, locus YNL271C, strain bni1, stronger effect = lower value 1 | S. cerevisiae deletion strains, locus YNL298W, strain CLA4, stronger effect = lower value 0.962 | S. cerevisiae deletion strains, locus YNL322C, strain KRE1 (second series), stronger effect = lower value 0.961 | S. cerevisiae deletion strains, locus YNL322C, strain KRE1, stronger effect = lower value 0.949 | S. cerevisiae deletion strains, locus YNR049C, strain mso1, stronger effect = lower value 0.965 | S. cerevisiae deletion strains, locus YNR052C, strain pop2, stronger effect = lower value 0.946 | S. cerevisiae deletion strains, locus YOL012C, strain htz1 0.954 | S. cerevisiae deletion strains, locus YOR001W, strain rrp6, stronger effect = lower value 0.969 | S. cerevisiae deletion strains, locus YOR061W, strain CKA2, stronger effect = lower value 0.952 | S. cerevisiae deletion strains, locus YOR069W, strain VPS5, stronger effect = lower value 0.952 | S. cerevisiae deletion strains, locus YOR070C, strain gyp1, stronger effect = lower value 0.94 | S. cerevisiae deletion strains, locus YOR080W, strain dia2, stronger effect = lower value 0.971 | S. cerevisiae deletion strains, locus YOR083W, strain WHI5, stronger effect = lower value 0.953 | S. cerevisiae deletion strains, locus YOR106W, strain vam3, stronger effect = lower value 0.971 | S. cerevisiae deletion strains, locus YOR136W, strain idh2, stronger effect = lower value 0.959 | S. cerevisiae deletion strains, locus YOR144C, strain elg1, stronger effect = lower value 0.942 | S. cerevisiae deletion strains, locus YOR184W, strain ser1, stronger effect = lower value 0.971 | S. cerevisiae deletion strains, locus YOR231W, strain MKK1, stronger effect = lower value 0.969 | S. cerevisiae deletion strains, locus YOR265W, strain rbl2, stronger effect = lower value 0.937 | S. cerevisiae deletion strains, locus YOR270C, strain vph1, stronger effect = lower value 0.923 | S. cerevisiae deletion strains, locus YOR290C, strain snf2, stronger effect = lower value 0.938 | S. cerevisiae deletion strains, locus YPL051W, strain arl3, stronger effect = lower value 0.951 | S. cerevisiae deletion strains, locus YPL078C, strain atp4, stronger effect = lower value 0.967 | S. cerevisiae deletion strains, locus YPL106C, strain sse1, stronger effect = lower value 1.01 | S. cerevisiae deletion strains, locus YPL240C, strain hsp82, stronger effect = lower value 0.95 | S. cerevisiae deletion strains, locus YPL241C, strain CIN2, stronger effect = lower value 0.938 | S. cerevisiae deletion strains, locus YPL256C, strain CLN2, stronger effect = lower value 0.933 | S. cerevisiae deletion strains, locus YPR141C, strain kar3, stronger effect = lower value 0.958 | S. cerevisiae deletion strains, locus YPR167C, strain met16, stronger effect = lower value 0.94 | S. cerevisiae deletion strains, strain wtn01, stronger effect = lower value 0.958 | S. cerevisiae strains, strain wild type, stronger effect = lower value 0.993
active: S. cerevisiae deletion strains, locus YLR418C, strain cdc73, stronger effect = lower value 0.833 | S. cerevisiae deletion strains, locus YML032C, strain rad52, stronger effect = lower value 0.901 | S. cerevisiae deletion strains, locus YNL307C, strain MCK1, stronger effect = lower value 0.84 | S. cerevisiae deletion strains, locus YOL147C, strain pex11, stronger effect = lower value 0.928 | S. cerevisiae deletion strains, locus YOR316C, strain cot1, stronger effect = lower value 0.916 | S. cerevisiae deletion strains, locus YPR119W, strain clb2, stronger effect = lower value 0.928 | S. cerevisiae deletion strains, locus YPR163C, strain tif3, stronger effect = lower value 0.908
